Measurements: the supplement of paper PMC10849652
About 7,900 targets were measured; listed, in parts, are those with a hit and a random draw of the rest. About 0.6% of all pairs of compound and target were hits.

Experiments:
Assay in all cases: log2 fold change, soluble protein after heating vs DMSO (PISA); higher = thermal stabilisation; K562 cells, 10 uM, 30 min; active = over 0.2 and 3.5 SD of the protein, either way, in both replicates (recomputed)
[1] = compound: C1=CC=C(C=C1)[C@H](COC2=CC3=C(C=C2)NC(=O)N3)NC(=O)C4=CC=CN(C4=O)CC5=CC(=C(C=C5)F)F
Method in brief: (§1)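 For each measurement, 10 μM compound was applied for 30 min to K562 cells at 2×10^6 cells/mL. Aliquots were heated for 3 min across 48°C-58°C, pooled, and extracted in PBS with 0.5% NP-40 at 4°C; the supernatant after 21,000xg for 90 min was soluble protein. This was quantified by TMTpro 16plex LC-MS/MS with channel sums equalised, and thermal stability was reported relative to control samples from duplicates, on a log2 fold-change scale.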

[2] = compound: CC1=C(SC2=C1C(=N[C@H](C3=NN=C(N32)C)CC(=O)N)C4=CC=C(C=C4)Cl)C
Method in brief: as §1

[3] = compound: CC1=C2C(=CC=C1)N=C(N(C2=O)C3=CC=CC=C3C)CN4C=NC5=C(N=CN=C54)N
Method in brief: as §1

[4] = compound: Cc1sc2c(c1C)C(c1ccc(Cl)cc1)=N[C@@H](CC(=O)OC(C)(C)C)c1nnc(C)n1-2
Method in brief: as §1

[5] = compound: c1ccc([C@@H]2C[C@H]2NC2CCNCC2)cc1
Method in brief: as §1

Measured: log2 fold change

CTBS (UniProt Q01459)
Sequence of UniProt Q01459 (Q01459 whole entry, looked up): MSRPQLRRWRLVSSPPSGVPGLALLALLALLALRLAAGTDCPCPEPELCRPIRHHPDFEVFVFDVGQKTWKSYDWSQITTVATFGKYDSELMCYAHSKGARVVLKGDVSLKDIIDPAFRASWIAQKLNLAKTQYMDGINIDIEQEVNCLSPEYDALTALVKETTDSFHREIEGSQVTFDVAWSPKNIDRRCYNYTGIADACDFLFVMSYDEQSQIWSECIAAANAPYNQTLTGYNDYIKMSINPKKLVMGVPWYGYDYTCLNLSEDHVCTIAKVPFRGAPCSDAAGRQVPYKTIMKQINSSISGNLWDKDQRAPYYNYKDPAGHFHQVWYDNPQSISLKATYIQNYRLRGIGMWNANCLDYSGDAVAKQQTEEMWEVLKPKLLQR
inactive: [1] 0.082 | [2] -0.002 | [3] 0.014 | [4] -0.019 | [5] -0.006

COX5B (UniProt P10606)
Sequence of UniProt P10606 (P10606 whole entry, looked up): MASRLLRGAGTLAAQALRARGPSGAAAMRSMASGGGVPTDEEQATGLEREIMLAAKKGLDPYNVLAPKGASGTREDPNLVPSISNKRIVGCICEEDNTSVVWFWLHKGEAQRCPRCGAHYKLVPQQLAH
inactive: [1] 0.015 | [2] 0.104 | [3] -0.006 | [4] -0.126 | [5] -0.099

CIR1 (UniProt Q86X95)
Sequence of UniProt Q86X95 (Q86X95 whole entry, looked up): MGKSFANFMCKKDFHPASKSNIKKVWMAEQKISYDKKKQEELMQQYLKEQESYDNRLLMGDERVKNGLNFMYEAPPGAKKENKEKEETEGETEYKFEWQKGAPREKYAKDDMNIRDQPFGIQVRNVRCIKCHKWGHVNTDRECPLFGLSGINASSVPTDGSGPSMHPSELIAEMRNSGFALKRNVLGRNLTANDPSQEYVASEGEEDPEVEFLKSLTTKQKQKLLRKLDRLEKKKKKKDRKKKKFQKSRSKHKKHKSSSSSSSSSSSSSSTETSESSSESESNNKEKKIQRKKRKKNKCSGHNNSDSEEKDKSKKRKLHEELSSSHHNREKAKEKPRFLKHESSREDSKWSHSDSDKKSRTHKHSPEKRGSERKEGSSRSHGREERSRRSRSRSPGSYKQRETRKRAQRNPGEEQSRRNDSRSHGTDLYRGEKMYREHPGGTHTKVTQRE
inactive: [1] -0.075 | [2] -0.286 | [3] -0.241 | [4] 0.198 | [5] 0.217

CRYM-AS1 (UniProt A6NIL9)
inactive: [1] -0.295 | [2] 0.037 | [3] 0.297 | [4] -0.201 | [5] -0.002

CSK (UniProt P41240)
Sequence of UniProt P41240 (P41240 whole entry, looked up): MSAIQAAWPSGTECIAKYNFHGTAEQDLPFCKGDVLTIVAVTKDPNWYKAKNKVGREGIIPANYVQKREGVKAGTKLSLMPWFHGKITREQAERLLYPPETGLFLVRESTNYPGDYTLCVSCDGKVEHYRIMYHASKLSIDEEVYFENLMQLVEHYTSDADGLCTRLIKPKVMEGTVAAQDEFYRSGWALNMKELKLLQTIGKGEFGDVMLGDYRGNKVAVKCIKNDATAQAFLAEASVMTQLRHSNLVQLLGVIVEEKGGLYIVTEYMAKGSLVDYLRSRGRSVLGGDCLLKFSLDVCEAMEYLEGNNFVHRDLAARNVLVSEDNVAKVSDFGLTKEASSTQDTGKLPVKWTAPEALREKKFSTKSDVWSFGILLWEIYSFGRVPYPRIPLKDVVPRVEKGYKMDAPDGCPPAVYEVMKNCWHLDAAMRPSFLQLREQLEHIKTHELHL
inactive: [1] -0.096 | [2] 0.051 | [3] 0.057 | [4] 0.011 | [5] -0.032

CHMP4C (UniProt Q96CF2)
Sequence of UniProt Q96CF2 (Q96CF2 whole entry, looked up): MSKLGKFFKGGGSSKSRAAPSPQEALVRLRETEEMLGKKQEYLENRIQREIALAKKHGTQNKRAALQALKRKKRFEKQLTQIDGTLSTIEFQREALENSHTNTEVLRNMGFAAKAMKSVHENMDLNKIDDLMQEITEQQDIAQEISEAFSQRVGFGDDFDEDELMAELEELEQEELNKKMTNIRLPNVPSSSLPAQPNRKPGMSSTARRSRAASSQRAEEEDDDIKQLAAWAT
inactive: [1] -0.002 | [2] 0.169 | [3] 0.045 | [4] 0.051 | [5] 0.03

CASP10 isoform 4 (UniProt Q92851)
Sequence of UniProt Q92851 (Q92851 whole entry, looked up): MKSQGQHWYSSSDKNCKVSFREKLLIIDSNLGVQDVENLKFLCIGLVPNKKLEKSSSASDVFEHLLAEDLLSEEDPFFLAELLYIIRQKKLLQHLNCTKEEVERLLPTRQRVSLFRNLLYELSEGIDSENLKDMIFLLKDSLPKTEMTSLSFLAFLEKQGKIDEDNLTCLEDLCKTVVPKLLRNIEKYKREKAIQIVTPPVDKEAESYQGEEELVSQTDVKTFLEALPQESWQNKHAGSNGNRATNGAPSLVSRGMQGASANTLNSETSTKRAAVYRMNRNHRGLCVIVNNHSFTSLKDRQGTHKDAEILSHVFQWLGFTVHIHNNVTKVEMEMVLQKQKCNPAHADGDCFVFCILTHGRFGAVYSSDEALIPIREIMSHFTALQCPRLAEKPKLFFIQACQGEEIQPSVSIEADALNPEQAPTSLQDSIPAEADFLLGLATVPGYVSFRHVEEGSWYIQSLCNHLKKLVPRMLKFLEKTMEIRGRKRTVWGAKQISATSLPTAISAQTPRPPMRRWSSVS
inactive: [1] 0.064 | [2] 0.189 | [3] 0.114 | [4] 0.002 | [5] -0.145

CALCOCO2 isoform 4 (UniProt Q13137)
Sequence of UniProt Q13137 (Q13137 whole entry, looked up): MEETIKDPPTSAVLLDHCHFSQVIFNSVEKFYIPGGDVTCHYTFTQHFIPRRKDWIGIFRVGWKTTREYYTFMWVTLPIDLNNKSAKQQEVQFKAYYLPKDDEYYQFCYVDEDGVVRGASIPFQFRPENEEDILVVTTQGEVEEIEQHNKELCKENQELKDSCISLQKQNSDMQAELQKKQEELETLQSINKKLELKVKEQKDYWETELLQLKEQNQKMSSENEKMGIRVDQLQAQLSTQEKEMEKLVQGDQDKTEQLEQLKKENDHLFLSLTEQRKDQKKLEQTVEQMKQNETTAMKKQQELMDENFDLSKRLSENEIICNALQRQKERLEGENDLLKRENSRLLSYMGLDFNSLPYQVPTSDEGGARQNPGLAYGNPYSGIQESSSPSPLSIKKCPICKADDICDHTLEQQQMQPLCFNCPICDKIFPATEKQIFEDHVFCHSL
inactive: [1] -0.036 | [2] -0.002 | [3] -0.04 | [4] 0.049 | [5] 0.026

CHAC2 (UniProt Q8WUX2)
Sequence of UniProt Q8WUX2 (Q8WUX2 whole entry, looked up): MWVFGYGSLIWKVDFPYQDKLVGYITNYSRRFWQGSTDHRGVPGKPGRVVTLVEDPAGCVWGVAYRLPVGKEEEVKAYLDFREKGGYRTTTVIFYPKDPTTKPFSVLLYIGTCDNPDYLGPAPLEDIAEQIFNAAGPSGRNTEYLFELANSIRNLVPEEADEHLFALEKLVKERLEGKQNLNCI
inactive: [1] -0.036 | [2] -0.034 | [3] -0.034 | [4] 0.008 | [5] 0.027
